# Reference: the supplement of paper PMC8728848
# About 410 targets per protein were measured; listed, in parts, are those with the strongest signals and a random draw of the rest.
# Legend:
# Experiment in all cases: glycan array binding signal (z-score within array); higher = stronger binding
# Settings in all cases: glycan notation: IUPAC condensed, linker removed
# [1] = test system: GlcNAc(a1-4)Gal(b1-4)GalNAc
# Procedure, shortened: (§1)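 Glycan array data were curated from 3228 arrays in the Consortium for Functional Glycomics database and kept only where the protein sequence was available. Glycan names were converted to IUPAC-condensed notation, and columns mapping to the same glycan were averaged. The binding signal is a within-array Z-score, averaged across arrays of the same protein sequence at different concentrations or buffers and across linkers. Negative Z-scores can be read as non-binding.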
# [2] = test system: GlcNAc(b1-2)Man(a1-3)[GlcNAc(b1-2)Man(a1-6)]Man(b1-4)GlcNAc(b1-4)[Fuc(a1-6)]GlcNAc
# Procedure, shortened: as §1
# [3] = test system: GlcNAc(b1-2)Man(a1-3)[GlcNAc(b1-4)][GlcNAc(b1-2)Man(a1-6)]Man(b1-4)GlcNAc(b1-4)[Fuc(a1-6)]GlcNAc
# Procedure, shortened: as §1
# [4] = test system: GlcNAc(b1-2)[GlcNAc(b1-4)]Man(a1-3)[GlcNAc(b1-4)][GlcNAc(b1-2)[GlcNAc(b1-6)]Man(a1-6)]Man(b1-4)GlcNAc(b1-4)GlcNAc
# Procedure, shortened: as §1
# [5] = test system: GlcNAc(a1-3)Gal(b1-4)GlcNAc
# Procedure, shortened: as §1
# [6] = test system: GlcNAc(a1-4)Gal(b1-4)GlcNAc(b1-3)Gal(b1-4)GlcNAc
# Procedure, shortened: as §1
# [7] = test system: GlcNAc(a1-4)Gal(b1-4)GlcNAc(b1-3)Gal(b1-4)[Fuc(a1-3)]GlcNAc(b1-3)Gal(b1-4)[Fuc(a1-3)]GlcNAc
# Procedure, shortened: as §1
# [8] = test system: GlcNAc(b1-2)[GlcNAc(b1-4)]Man(a1-3)[GlcNAc(b1-2)Man(a1-6)]Man(b1-4)GlcNAc(b1-4)GlcNAc
# Procedure, shortened: as §1
# [9] = test system: GlcNAc(b1-2)Gal(b1-3)GalNAc
# Procedure, shortened: as §1
# [10] = test system: GlcNAc(b1-2)Man(a1-3)[GlcNAc(b1-2)Man(a1-6)]Man(b1-4)GlcNAc(b1-4)GlcNAc
# Procedure, shortened: as §1
substance,measurement,setting,value
Epa22,glycan array binding signal (z-score),[1],-0.638
same,glycan array binding signal (z-score),[2],-0.14
LcI (Legionella pneumophila),glycan array binding signal (z-score),[3],-0.447
same,glycan array binding signal (z-score),[4],-0.477
"BambL (Burhholderia ambifaria), Q0B4G1",glycan array binding signal (z-score),[5],-0.316
same,glycan array binding signal (z-score),[6],-0.278
same,glycan array binding signal (z-score),[7],0.185
same,glycan array binding signal (z-score),[2],0.071
same,glycan array binding signal (z-score),[8],-0.291
AgI/II Vhelical-GFP (Streptococcus mutans),glycan array binding signal (z-score),[6],1.06
same,glycan array binding signal (z-score),[8],-0.187
"GspB (Streptococcus gordonii), Q939N5",glycan array binding signal (z-score),[5],2.63
"SiiE (Salmonella typhimurium), A0A0H3NVH0",glycan array binding signal (z-score),[9],0.158
same,glycan array binding signal (z-score),[4],-1.05
"Wza (Escherichia coli), P0A930",glycan array binding signal (z-score),[7],3.13
AgI/IIC123-GFP (Streptococcus mutans),glycan array binding signal (z-score),[10],-0.346
